Source: the supplement of paper PMC6953052
± gives the standard deviation of the averaged measurements. The full ranking holds about 1,700 compounds; the median of “fraction of GFP-LC3-positive cells (≥5 vesicles/cell)” is about 0.43, and the highest 2% start at about 0.81. The full list was thinned out, with the highest values kept by preference.

test system: CbCln3 Δex7/8/Δex7/8 GFP-LC3 cerebellar neuronal cells; assay: fraction of GFP-LC3-positive cells (≥5 vesicles/cell); higher = more autophagosome accumulation
In short: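 By pin transfer, ~50 nL of compound in DMSO went in duplicate into 384-well plates holding 2 × 10^3 wild-type or mutant CbCln3 cerebellar cells per well that stably express GFP-LC3, followed by 24 h at 33 °C. The final 30 min included Hoechst 33342 and LysoTracker Red, and then came 3.2% PFA fixation and 10× imaging of three fields per well. Each value gives the fraction of cells above a vesicle threshold, averaged across duplicates, with CellProfiler counting GFP-LC3 vesicles and out-of-focus images left out. The threshold is 5 or more vesicles per cell.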

SMILES | fraction of GFP-LC3-positive cells
CCCCCCCCCCCCCCC[C@@H](O)[C@H](CO)NC(=O)CCCCCCC | 0.494
CCCCCCCCCCCCCCC[C@@H](O)[C@H](CO)NC(=O)CCCCCCC [C8 Dihydroceramide] | 0.428
CN(CCc1ccc(Cl)c(Cl)c1)CC(O)COc1ccc(NS(C)(=O)=O)cc1 (stereo not given) | 0.503
CC(=N)NCc1cccc(CN)c1 | 0.371
Cc1c(N(C)CS(=O)(=O)[O-])c(=O)n(-c2ccccc2)n1C.[Na+] [Dipyrone] | 0.447
O=c1c(O)c(-c2ccc(O)cc2)oc2cc(O)cc(O)c12 [Kaempferol] | 0.294
O=C1C=CC(=O)c2c1ccc1c2ccc2ccccc21 [Chrysene-1,4-quinone] | 0.883
O=C1CCc2c(ccc3ccccc23)O1 [Splitomycin] | 0.354
N=C(N)NS(=O)(=O)c1ccc(N)cc1 [Sulfaguanidine] | 0.43
CN(C)CC/C=C1\c2ccccc2COc2ccccc21.Cl [Doxepin hydrochloride] | 0.567
CCCc1c(OCCCCc2nnn[nH]2)ccc(C(C)=O)c1O | 0.398 ± 0.011
Cc1c(N)c(=O)n(-c2ccccc2)n1C [Ampyrone] | 0.49
CO[C@@H]1[C@H](N(C)C(=O)c2ccccc2)C[C@H]2O[C@]1(C)n1c3ccccc3c3c4c(c5c6ccccc6n2c5c31)C(=O)NC4 | 0.636
O=P(O)(O)C(O)c1ccc2ccccc2c1 (stereo not given) | 0.425
CN(C)CC/C=C1\c2ccccc2CSc2ccccc21.Cl [Dosulepin hydrochloride] | 0.637
CN(C)CCn1nnnc1SCC1=C(C(=O)O)N2C(=O)[C@@H](NC(=O)Cc3csc(N)n3)[C@H]2SC1.Cl [Cefotiam hydrochloride] | 0.488
CCCCC/C=C\C[C@@H](O)/C=C/C=C/C=C/[C@@H](O)CCCC(=O)O [5(S),12(R)-DiHETE all trans] | 0.354
Nc1cc(N2CCCCC2)nc(N)[n+]1OS(=O)(=O)[O-] | 0.38
CCCC(=O)Nc1ccc(OCC(O)CNC(C)C)c(C(C)=O)c1.Cl (stereo not given) [Acebutolol hydrochloride] | 0.518
CN(C(=O)CN(CCO)CC(=O)N(C)C(C)(C)Cc1ccccc1)C(C)(C)Cc1ccccc1 [Oxethazaine] | 0.384
CCCCC[C@H](O)/C=C/[C@H]1[C@H](O)CC(=O)[C@@H]1CCCCCCC(=O)O | 0.346
CCCCC[C@H](O)/C=C/[C@H]1[C@H](O)CC(=O)[C@@H]1CCCCCCC(=O)O [Prostaglandin E1] | 0.349
O=c1[nH]c2cc(C(F)(F)F)ccc2n1-c1cc(C(F)(F)F)ccc1O | 0.292
C[n+]1ccccc1/C=N/O.[Cl-] [Pralidoxime chloride] | 0.428
Clc1ccc(COC(Cn2ccnc2)c2ccc(Cl)cc2Cl)c(Cl)c1 (stereo not given) [Miconazole] | 0.337

SMILES | fraction of GFP-LC3-positive cells
CC1(C)S[C@@H]2[C@H](NC(=O)[C@H](N)c3ccccc3)C(=O)N2[C@H]1C(=O)OC1OC(=O)c2ccccc21.Cl (stereo not given in full) [Talampicillin hydrochloride] | 0.422
CN/C(=N/CCSCc1nc[nH]c1C)NC#N [Cimetidine] | 0.473
Cn1cnc([N+](=O)[O-])c1Sc1ncnc2[nH]cnc12 [Azathioprine] | 0.388
CCCCC/C=C\C/C=C\C/C=C\C/C=C\CCCC(=O)O[C@@H](CO)COCCCCCCCCCCCCCCCC [1-Hexadecyl-2-arachidonoyl-glycerol] | 0.517
CCCCC/C=C\C/C=C\C/C=C\C/C=C\CCCC(=O)O[C@@H](CO)COCCCCCCCCCCCCCCCC | 0.311
CC(C)n1c(/C=C/[C@H](O)C[C@H](O)CC(=O)[O-])c(-c2ccc(F)cc2)c2ccccc21.[Na+] [Fluvastatin sodium salt] | 0.123
CC(CNC1CCCCC1)OC(=O)c1ccccc1.Cl (stereo not given) [Hexylcaine hydrochloride] | 0.411
O=C1NC(=O)C(c2ccccc2[N+](=O)[O-])=C1Nc1ccc(O)c(Cl)c1 | 0.364
CN[C@@H]1C(O[C@H]2O[C@H](CO)[C@@H](N)[C@H](O)[C@H]2O)O[C@H]2C[C@@H](N)[C@@H](O[C@H]3[C@H](O)[C@@H](O)[C@H](N)C[C@@H]3N)OC2[C@@H]1O (stereo not given in full) [Apramycin] | 0.274
CCCCCCCCCC(=O)N[C@@H](CCCN=C(N)N)C(=O)N[C@H](C(=O)N[C@@H](CCCCN)C(=O)N[C@@H](CCCN=C(N)N)C(=O)CCl)C(C)C | 0.536
CCCCC/C=C\C/C=C\CC1OC1C/C=C\CCCC(=O)O (stereo not given) | 0.392
CCCCC/C=C\C/C=C\CC1OC1C/C=C\CCCC(=O)O (stereo not given) [8,9-Epoxyeicosatrienoic acid] | 0.41
CCCCCC/C=C/CCCCCCCCC(=O)O [10(Z)-Heptadecenoic acid] | 0.419
CCCC[C@@H](C=O)NC(=O)OC(C)(C)C | 0.447
COc1c2occc2c(OC)c2c(=O)cc(C)oc12 [Khellin] | 0.508
Cl.c1cnc(N2CCN(Cc3ccc4c(c3)OCO4)CC2)nc1 [Piribedil hydrochloride] | 0.496
Clc1ccc(COC(Cn2ccnc2)c2ccc(Cl)cc2Cl)cc1.O=[N+]([O-])O (stereo not given) [Econazole nitrate] | 0.353
COC(=O)C1=C(C)NC(C)=C([N+](=O)[O-])C1c1ccccc1C(F)(F)F (stereo not given) | 0.449
CC(=O)N(CC(C)C(=O)O)c1c(I)cc(I)c(N)c1I (stereo not given) [Iocetamic acid] | 0.312
COc1cc(S(C)=O)ccc1-c1nc2ncccc2[nH]1 (stereo not given) [Sulmazole] | 0.364
CN(C)CCCN1c2ccccc2Sc2ccccc21.Cl [Promazine hydrochloride] | 0.434
C#C[C@]1(O)CC[C@H]2[C@@H]3CCC4=C(CCC(=O)C4)[C@H]3CC[C@@]21C [Norethynodrel] | 0.389
COc1ccc2cc([C@@H](C)C(=O)[O-])ccc2c1.[Na+] [(R) -Naproxen sodium salt] | 0.478
Cl.NC(CO)C(=O)NNCc1ccc(O)c(O)c1O (stereo not given) [Benserazide hydrochloride] | 0.411
CC(C)(C)c1cc(O)c(C(C)(C)C)cc1O [2,5-ditertbutylhydroquinone] | 0.696

SMILES | fraction of GFP-LC3-positive cells
COc1cc2nc(N(C)CCCNC(=O)C3CCCO3)nc(N)c2cc1OC.Cl (stereo not given) [Alfuzosin hydrochloride] | 0.474
CC(=O)N[C@@H](CC(C)C)C(=O)O [N-Acetyl-L-leucine] | 0.38
COc1ccc2c(c1)c(CC(=O)OCC(=O)O)c(C)n2C(=O)c1ccc(Cl)cc1 [Acemetacin] | 0.361
CNc1ncnc2c1ncn2[C@@H]1O[C@H](CO)[C@@H](O)[C@H]1O [N6-methyladenosine] | 0.417
COc1ccc(CC(N)C(=O)N[C@H]2[C@@H](O)[C@H](n3cnc4c(N(C)C)ncnc43)O[C@@H]2CO)cc1 (stereo not given in full) [puromycin] | 0.782
COc1ccc(C[C@H](N)C(=O)N[C@H]2[C@@H](O)[C@H](n3cnc4c(N(C)C)ncnc43)O[C@@H]2CO)cc1.Cl.Cl [Puromycin dihydrochloride] | 0.937
CCN(CC)CCCC(C)Nc1ccnc2cc(Cl)ccc12.O=P(O)(O)O.O=P(O)(O)O (stereo not given) [Chloroquine diphosphate] | 0.518
CCN(CC)Cc1cc(Nc2ccnc3cc(Cl)ccc23)ccc1O.Cl.Cl.O.O [Amodiaquin dihydrochloride dihydrate] | 0.513
CCN(CC)CCCC(C)Nc1c2ccc(Cl)cc2nc2ccc(OC)cc12.Cl.Cl.O.O (stereo not given) [Quinacrine dihydrochloride dihydrate] | 0.866
NC1CONC1=O (stereo in doubt) [(S)-(-)-Cycloserine] | 0.414
CNC(C)CCC=C(C)C.CNC(C)CCC=C(C)C.O=C(O)C(O)C(O)C(O)C(O)C(=O)O (stereo not given) [Isometheptene mucate] | 0.479
Cc1c(N(C)C)c(=O)n(-c2ccccc2)n1C [Amidopyrine] | 0.504
COc1ccc2cc1Oc1ccc(cc1)C[C@H]1c3cc(c(OC)cc3CCN1C)Oc1c(OC)c(OC)cc3c1[C@H](C2)N(C)CC3 | 0.746
COc1ccc2cc1Oc1ccc(cc1)C[C@H]1c3cc(c(OC)cc3CCN1C)Oc1c(OC)c(OC)cc3c1[C@H](C2)N(C)CC3 [Tetrandrine] | 0.679
COc1cc2c3cc1Oc1c(OC)c(OC)cc4c1[C@@H](Cc1ccc(OC(=O)c5ccc([N+](=O)[O-])cc5)c(c1)Oc1ccc(cc1)C[C@@H]3N(C)CC2)N(C)CC4 [E6 berbamine] | 0.834
CN(C)CCN(Cc1ccc(Cl)cc1)c1ccccn1.Cl [Chloropyramine hydrochloride] | 0.566
CNCCc1ccccn1.CS(=O)(=O)O.CS(=O)(=O)O [Betahistine mesylate] | 0.488
c1ccc(CN(CCN(Cc2ccccn2)Cc2ccccn2)Cc2ccccn2)nc1 | 0.952
CCc1cccc2c3c([nH]c12)C(CC)(CC(=O)O)OCC3 (stereo not given) [Etodolac] | 0.495
CCc1cc(Cl)c(OC)c(C(=O)NC[C@@H]2CCCN2CC)c1O.Cl [S(-)Eticlopride hydrochloride] | 0.341
C[C@]1(Cn2ccnn2)[C@H](C(=O)O)N2C(=O)C[C@H]2S1(=O)=O [Tazobactam] | 0.531
CCCCCCCCCCCCCCC[C@@H](O)[C@@H](N)CO | 0.515
CCCCCCCCCCCCCCC[C@@H](O)[C@@H](N)CO [Dihydrosphingosine] | 0.348
C[C@]12C=CC(=O)C=C1CC[C@@H]1[C@@H]2C(=O)C[C@@]2(C)[C@H]1CC[C@]2(O)C(=O)CO [Prednisone] | 0.49
CCCC[C@@H](C)/C=C(C)/C=C(\C)C(=O)NC1=C[C@@](O)(/C=C/C=C/C=C/C(=O)NC2=C(O)CCC2=O)[C@@H]2O[C@@H]2C1=O [manumycin A] | 0.917
